Bioassay records from PubChem BioAssay.
ssDAF-12 act – activates DAF-12 receptor from parasite S. stercoralis; HEK293 ssDAF-12/GRIP1 lit1-tk-luc reporter, luminescence; % of 3 µM dafachronic acid response; activation, % at 6.8 µM; actives 1% (n = 370,000); AID 652126;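 active = activation above the mean over all tested compounds plus 3 SD, cut at about 0.9% in these data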
DAX1 inh – inhibitors of DAX1 repression of SF-1 activated StAR promoter | HEK293T StAR-luciferase reporter, SF-1/DAX-1 repression relief | inhibition, % at 6.8 µM | actives 1.1% (n = 370,000);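 active = inhibition above the mean over all tested compounds plus 3 SD, cut at about 3.6% in these data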;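 note: higher inhibition means more luminescence from relief of DAX-1 repression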
hcDAF-12 act – activators of H. contortus DAF-12 nuclear receptor; actives 1.4% (n = 370,000); HEK293 hcDAF-12 lit1-tk-luc reporter, luminescence; 0% DMSO, 100% Δ7-dafachronic acid; activation, % at 6.8 µM;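 active = activation above the mean of all tested compounds plus 3 SD, cut at about 5.5% in these data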
hgDAF-12 ag – agonists of H. glycines DAF-12 nuclear receptor. HEK293 GAL4-hgDAF12 UAS-luciferase reporter, agonist luminescence; normalized to butyrate control. activation, % at 6.8 µM. actives 1.8% (n = 370,000). AID 687014;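 active = activation above a cutoff set at the mean of all screened compounds plus 3 SD, cut at about 10% in these data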
Wnt act – activates Wnt/beta-catenin signaling in a reporter cell assay; actives 1.2% (n = 300,000); AID 743398; activator, plate reader; activation, % at 9.35 µM; in the data active = activation above about 30%, passing the limit was not always enough; inconclusive = no clear call, values can overlap the other calls
esBAF inh – SWI/SNF esBAF complex inhibition. mouse ES cells, Bmi1-luciferase knock-in reporter, 24 h; 100% = twice the neutral-well signal. actives 2% (n = 350,000). reporter increase, % at 12.5 µM; in the data active = activation above about 40%; inconclusive = no clear call, values can overlap the other calls;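 note: a rise in the Bmi1 reporter signal indicates esBAF inhibition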
A number is an active result; – = inactive; ? = inconclusive; · = no result given. The list is not random: actives were taken first. Their share in the collection is about 4.2%.

SMILES	ssDAF-12 act	DAX1 inh	hcDAF-12 act	hgDAF-12 ag	Wnt act	esBAF inh
C[C@H]1CN([C@@H](C)CO)C(=O)Cc2cc(NS(=O)(=O)c3ccc(F)cc3)ccc2O[C@@H]1CN(C)CC1CCCCC1	·	·	·	·	·	–
O=C(C[C@H]1C=C[C@@H](NC(=O)Nc2ccc(F)cc2)[C@@H](CO)O1)NCCN1CCCC1	·	·	·	·	·	–
COc1ccc(CNC(=O)Cc2ccc(NC(=O)C3=C(C)OCCS3)cc2)cc1	–	–	–	11	–	–
COc1ccc(S(=O)(=O)Nc2ccc3cn[nH]c3c2)cc1C	0.9	–	–	–	–	·
Cc1ccc2[nH]c(C(=O)N3CCCCC3)cc2c1	–	–	–	–	–	57.9
c1ccc2c(c1)CCCN2Cc1nnnn1CC1CCCO1 (stereo not given)	–	–	–	–	·	–
COc1ccc(NC(=O)Nc2ccc3c(c2)CC(=O)N([C@@H](C)CO)C[C@@H](C)[C@H](CN(C)S(=O)(=O)c2cn(C)cn2)O3)cc1	·	·	·	·	·	–
CCOc1ccc(OCc2ccc(C(=O)O)o2)cc1	–	–	–	–	·	–
O=C(Nc1ccc2ccccc2c1)c1ccc2[nH]c(=O)c(=O)[nH]c2c1	–	–	6.1	–	–	–
c1ccc2[nH]c(CCCc3nc4ccccc4[nH]3)nc2c1	–	–	–	–	–	–
COc1ccccc1Cc1c(-c2cccc(Br)c2)nc2ccc(Br)cn12	–	–	–	–	–	?
O=C(C1CC1)N1C[C@H]2[C@@H](c3ccccc31)[C@@H](CO)N2C(=O)c1ccccn1	·	·	·	·	·	–
N#Cc1nc(-c2ccc(Cl)cc2)oc1NCCc1ccccn1	–	–	–	–	36.3	–
COC(=O)c1ccc(/C=N/Nc2nc(C)c(C)s2)cc1	–	–	–	–	33.6	·
CSc1cccc2sc(NC(=O)C3=COCCO3)nc12	–	–	–	–	–	56.8
C[C@@H]1CCCCO[C@@H](CN(C)CC2CCCCC2)[C@H](C)CN([C@@H](C)CO)C(=O)c2cc(NS(=O)(=O)c3ccc(F)cc3)ccc2O1	·	·	·	·	·	–
CO[C@H]1CN(C)C(=O)c2ccc(NC(=O)C3CCC3)cc2OC[C@@H](C)N(Cc2cccnc2)C[C@H]1C	·	·	·	·	·	–
Cc1nc(-c2coc3cc(OCC(=O)O)ccc3c2=O)cs1	–	–	–	–	·	–
Cc1ccc(NC(=O)CNC(=O)c2ccc3c(c2)OCO3)nc1	–	–	–	–	–	–
Cc1nn(-c2nc3ccccc3[nH]2)c(N)c1-c1ccc(Cl)cc1	·	·	·	·	–	61
CO[C@H]1CN(C)C(=O)c2cc(NC(=O)NC(C)C)ccc2OC[C@@H](C)N(Cc2ccc(-c3ccccn3)cc2)C[C@@H]1C	·	·	·	·	·	72.1
Cc1c(C(=O)Nc2nccs2)sc2nc(-c3cccs3)cc(C(F)(F)F)c12	1.2	–	–	–	·	–
O=C1NC(c2cccc(Br)c2)=N/C1=C\c1ccco1	–	–	–	–	–	–
CO[C@@H]1CN(C)C(=O)c2ccc(NS(=O)(=O)c3ccc(C)cc3)cc2OC[C@H](C)N(C(=O)NC(C)C)C[C@@H]1C	·	·	·	·	·	–
CN(C(=O)CSc1nnc(-c2ccco2)o1)C1CCCCC1	–	–	–	–	·	40.8
SMILES	ssDAF-12 act	DAX1 inh	hcDAF-12 act	hgDAF-12 ag	Wnt act	esBAF inh
Cc1cc(NC(NC(=O)c2ccco2)(C(F)(F)F)C(F)(F)F)no1	–	–	–	–	–	–
O=C(NCC(c1ccc(F)cc1)N1CCOCC1)c1c(F)cccc1F (stereo not given)	–	–	–	–	38.7	–
Cc1c(C(=O)O)sc2nc(-c3cccs3)cc(C(F)(F)F)c12	–	–	–	–	–	–
CS(=O)(=O)Nc1ccc2c(c1)[C@H]1C[C@@H](CC(=O)NCc3ccccc3)O[C@H](CO)[C@H]1O2	·	·	·	·	·	–
COc1ccc2oc(=O)c(C(=O)Nc3cccc(C)c3)cc2c1	–	–	–	–	–	77
COCCNc1oc(/C=C/c2ccccc2)nc1C#N	–	–	–	–	45.6	·
O=C(NCCc1ccccc1)c1ccc(Br)o1	–	–	–	–	–	49
C[C@H](CO)N1C[C@H](C)[C@H](CN(C)S(=O)(=O)c2cccs2)Oc2ncccc2C1=O	·	·	·	·	·	–
CC(=O)c1cccc(NC(=O)c2ccc3c(c2)OCO3)c1	–	–	–	–	–	?
